This is part of a sample that, as a whole, favours compounds with a hit. Of some 83,000 tested, about 20% had one in any assay.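 Note: values are percent growth. 100 is the growth of untreated cells, values between 100 and 0 indicate rising inhibition; between -100 and 0 indicates cell death.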 Calls of active or inactive are those of the source. Rule for the calls: active = growth percent below 10; inactive = the rest.
How the values were obtained:
Test in all cases: NCI-60 one-dose screen, 48 h (100 = growth as untreated, 0 = no growth, -100 = all killed)
Conditions in all cases: 10 µM unless noted
HCT-15 colon = test system: HCT-15 colon
HT29 colon = test system: HT29 colon
SNB-75 CNS = test system: SNB-75 CNS
SNB-19 CNS = test system: SNB-19 CNS
U251 CNS = test system: U251 CNS
PC-3 prostate = test system: PC-3 prostate
SK-MEL-5 melanoma = test system: SK-MEL-5 melanoma
UACC-62 melanoma = test system: UACC-62 melanoma
LOX IMVI melanoma = test system: LOX IMVI melanoma
SK-MEL-28 melanoma = test system: SK-MEL-28 melanoma

Measured: growth

COc1ccc(/C=N/N=C(/c2ccccc2)c2ccc3nc(-c4ccc(Cl)cc4)[nH]c3c2)cc1
inactive: HCT-15 colon 59.7% | HT29 colon 65.7% | SNB-75 CNS 106% | SNB-19 CNS 84.2% | U251 CNS 79.4% | PC-3 prostate 54.7% | SK-MEL-5 melanoma 81% | UACC-62 melanoma 91.9% | LOX IMVI melanoma 77.6% | SK-MEL-28 melanoma 88.4%

NC1CC2(CCN(c3cnc(C(=O)Nc4cc(F)cc5cccnc45)cn3)CC2)C1
inactive: SNB-75 CNS 74.2% | SNB-19 CNS 83.1% | U251 CNS 57.1% | PC-3 prostate 76.6% | SK-MEL-5 melanoma 95.3% | UACC-62 melanoma 95.4% | SK-MEL-28 melanoma 93.3%
active: HCT-15 colon 3.7% | HT29 colon 5.06% | LOX IMVI melanoma -17%

CCCC[n+]1ccc(SCC(=O)n2ccc3ccccc32)c2ccccc21
inactive: HCT-15 colon 103% | HT29 colon 96.9% | SNB-75 CNS 92.7% | SNB-19 CNS 97.4% | U251 CNS 89.3% | PC-3 prostate 90.9% | SK-MEL-5 melanoma 85.8% | UACC-62 melanoma 77.7% | LOX IMVI melanoma 101% | SK-MEL-28 melanoma 109%

NS(=O)(=O)c1ccc(Nc2nc(N/N=C/c3ccc4c(c3)OCO4)nc(Nc3ccccc3)n2)cc1
inactive: HCT-15 colon 82.7% | HT29 colon 40.2% | SNB-75 CNS 53.6% | SNB-19 CNS 55.8% | U251 CNS 55.4% | PC-3 prostate 59.1% | SK-MEL-5 melanoma 54.3% | LOX IMVI melanoma 26.7% | SK-MEL-28 melanoma 67.5%

COc1ccc(-c2c3c(cn2Cc2cccc(OC)c2)-c2oncc2CCC3)cc1
inactive: HCT-15 colon 95.1% | HT29 colon 109% | SNB-75 CNS 103% | SNB-19 CNS 93.4% | U251 CNS 93.2% | PC-3 prostate 85.4% | SK-MEL-5 melanoma 100% | LOX IMVI melanoma 95.2% | SK-MEL-28 melanoma 110%

CCN(CC)CCOc1ccc(C(=C(c2ccccc2)C2CCCC2)c2ccc(OCCN(CC)CC)cc2)cc1
active: HCT-15 colon -70.2% | HT29 colon -5.44% | SK-MEL-5 melanoma -82.4% | LOX IMVI melanoma -56.6%
inactive: SNB-75 CNS 10.3% | SNB-19 CNS 14.6% | U251 CNS 20.5% | PC-3 prostate 14.6% | SK-MEL-28 melanoma 29%

NS(=O)(=O)c1ccc(Nc2nc(Nc3ccccc3)nc(N3N=C(c4ccc(Cl)cc4)CC3c3ccc(Cl)cc3)n2)cc1 (centres undefined)
active: HT29 colon 9.63%
inactive: HCT-15 colon 36.6% | SNB-75 CNS 68% | SNB-19 CNS 61.1% | U251 CNS 61.3% | PC-3 prostate 43% | SK-MEL-5 melanoma 51.9% | LOX IMVI melanoma 12.6% | SK-MEL-28 melanoma 47.1%

Cc1cc2nc3c4cc(C#N)ccc4n(CCN(C)C)c3nc2cc1C
active: HCT-15 colon 2.02% | HT29 colon -44.3% | SNB-75 CNS -8.73% | SNB-19 CNS 5.67% | U251 CNS 2.73% | PC-3 prostate 4.69% | SK-MEL-5 melanoma -89.5% | LOX IMVI melanoma -55.5%

N#CC1=C2NCCCNc3oc(nc3C#N)Cc3ccccc3CC(=N1)O2
active: LOX IMVI melanoma 8.01%
inactive: HCT-15 colon 74.8% | HT29 colon 102% | SNB-75 CNS 92% | SNB-19 CNS 93.2% | U251 CNS 96.1% | PC-3 prostate 91.9% | SK-MEL-5 melanoma 99.1% | SK-MEL-28 melanoma 102%

O=c1nc(Nc2ccc([N+](=O)[O-])cc2O)sc2ccccc12
inactive: HCT-15 colon 26.6% | HT29 colon 81.7% | SNB-19 CNS 28.7% | U251 CNS 36.8% | PC-3 prostate 16.5% | SK-MEL-5 melanoma 21% | LOX IMVI melanoma 41.2% | SK-MEL-28 melanoma 50.8%
active: SNB-75 CNS -11.7%

O=C(Nc1ccc(N2CCOCC2)cc1)Nc1ccc2c(ccn2C(=O)c2cccc(F)c2)c1
inactive: HCT-15 colon 78.6% | HT29 colon 76% | SNB-75 CNS 12.3% | SNB-19 CNS 46.9% | U251 CNS 41.5% | PC-3 prostate 49.3% | SK-MEL-5 melanoma 69.4% | UACC-62 melanoma 42.3% | LOX IMVI melanoma 23% | SK-MEL-28 melanoma 59.2%

CCOC(=O)C1=C(C)NC(C)=C(C(=O)OC(C)C)C1c1cccc(C#N)c1 (centres undefined)
inactive: HCT-15 colon 99.1% | HT29 colon 108% | SNB-75 CNS 84.5% | SNB-19 CNS 101% | U251 CNS 100% | PC-3 prostate 87.2% | SK-MEL-5 melanoma 99.6% | LOX IMVI melanoma 95.2% | SK-MEL-28 melanoma 105%

O=C1C(N2CCN(c3ccccc3)CC2)=C(Cl)C(=O)c2ncccc21
inactive: HCT-15 colon 20.3% | HT29 colon 106% | SNB-75 CNS 83.7% | SNB-19 CNS 81.5% | U251 CNS 79.5% | PC-3 prostate 71.9% | SK-MEL-5 melanoma 95.1% | LOX IMVI melanoma 10.4% | SK-MEL-28 melanoma 83%

O=C(N/N=C\c1ccc([N+](=O)[O-])cc1)c1ccc2nc(-c3ccc(Br)cc3)[nH]c2c1
active: HT29 colon -0.826% | U251 CNS 4.44% | SK-MEL-5 melanoma 2.52% | LOX IMVI melanoma -52.9%
inactive: HCT-15 colon 14.8% | SNB-75 CNS 56.4% | SNB-19 CNS 41.6% | PC-3 prostate 25% | UACC-62 melanoma 31.4% | SK-MEL-28 melanoma 36.8%

O=S(=O)(Oc1ccc(-c2cn3ccoc3n2)cc1)C1CCCCC1
inactive: HCT-15 colon 62.7% | HT29 colon 96.7% | SNB-75 CNS 124% | SNB-19 CNS 97.1% | U251 CNS 104% | PC-3 prostate 91.5% | SK-MEL-5 melanoma 91.1% | UACC-62 melanoma 85.3% | LOX IMVI melanoma 100% | SK-MEL-28 melanoma 100%

COC(=O)CCCNCCCn1ccc2cc(NCc3cccc(-c4ccccc4)c3C)ccc21
inactive: HCT-15 colon 55.5% | HT29 colon 90.7% | SNB-75 CNS 68.9% | SNB-19 CNS 82.4% | U251 CNS 64.8% | PC-3 prostate 58.4% | SK-MEL-5 melanoma 92.8% | SK-MEL-28 melanoma 75.9%
active: LOX IMVI melanoma 4.91%

CC1=C(C)C(=O)C(Nc2ccc3c(c2)OCO3)=C(Br)C1=O
inactive: HCT-15 colon 101% | HT29 colon 109% | SNB-75 CNS 74.3% | SNB-19 CNS 93.8% | U251 CNS 103% | PC-3 prostate 86% | SK-MEL-5 melanoma 90.2% | LOX IMVI melanoma 77.2% | SK-MEL-28 melanoma 110%

Fc1cccc(Cl)c1/C=N/Nc1nc(N/N=C/c2c(F)cccc2Cl)nc(N2CCCCC2)n1
active: HCT-15 colon 3.94% | HT29 colon 3.5% | SK-MEL-5 melanoma -59.1%
inactive: SNB-75 CNS 37.5% | SNB-19 CNS 25.8% | U251 CNS 26.8% | PC-3 prostate 18.7% | UACC-62 melanoma 18.3% | LOX IMVI melanoma 19.6% | SK-MEL-28 melanoma 44.9%

COC(=O)c1cccc(NC2=CC(=O)C(C)=C(C)C2=O)c1
inactive: HCT-15 colon 93.8% | HT29 colon 110% | SNB-75 CNS 93.4% | SNB-19 CNS 96.2% | U251 CNS 94.7% | PC-3 prostate 79.7% | SK-MEL-5 melanoma 96.3% | LOX IMVI melanoma 61% | SK-MEL-28 melanoma 111%

CCc1cc2c(cc1Cl)nc1c(=O)[nH]c(=O)nc-1n2CCOCC(C)(C)C
inactive: HCT-15 colon 58.3% | HT29 colon 58.5% | SNB-75 CNS 97% | SNB-19 CNS 91% | U251 CNS 83.4% | PC-3 prostate 68% | SK-MEL-5 melanoma 39.6% | UACC-62 melanoma 76.1% | LOX IMVI melanoma 71.9% | SK-MEL-28 melanoma 97.2%

CC1(C)CC[C@]23CC[C@]4(C)[C@H](CC[C@@H]5[C@@]6(C)CC[C@H](NCO)C(C)(C)[C@@H]6CC[C@]54C)[C@H]2[C@H]1OC3
active: HCT-15 colon -13.5% | U251 CNS 1.32% | LOX IMVI melanoma -89.9%
inactive: HT29 colon 17.9% | SNB-75 CNS 86.5% | SNB-19 CNS 36.9% | PC-3 prostate 75% | SK-MEL-5 melanoma 97.7% | UACC-62 melanoma 99.6% | SK-MEL-28 melanoma 89.5%

COc1cc(C(=O)c2cc(C(C)=O)c3cccc(C)n23)cc(OC)c1OC
active: HT29 colon 8.74% | SNB-75 CNS 5.39%
inactive: HCT-15 colon 17.9% | SNB-19 CNS 39.8% | U251 CNS 30.9% | PC-3 prostate 55.7% | SK-MEL-5 melanoma 33.3% | LOX IMVI melanoma 39.2% | SK-MEL-28 melanoma 61.8%

NCCNC(=O)c1cccc(COc2ccccc2NC(=O)c2cc(Cl)c(Cl)[nH]2)c1
inactive: HCT-15 colon 94.3% | HT29 colon 109% | SNB-75 CNS 72.5% | SNB-19 CNS 96.9% | U251 CNS 88.7% | PC-3 prostate 102% | SK-MEL-5 melanoma 99.4% | UACC-62 melanoma 87.3% | LOX IMVI melanoma 81.5% | SK-MEL-28 melanoma 94.8%

CN1c2ccccc2Sc2cc(/C=N/Nc3ccnc4cc(Cl)ccc34)ccc21
inactive: HCT-15 colon 50.2% | HT29 colon 76.5% | SNB-75 CNS 104% | SNB-19 CNS 94.8% | U251 CNS 80.7% | PC-3 prostate 88.6% | SK-MEL-5 melanoma 94.7% | UACC-62 melanoma 101% | LOX IMVI melanoma 47.7% | SK-MEL-28 melanoma 103%

C#CCn1cc(/C=N/Nc2nc(-c3ccc(Br)cc3)cs2)c2ccccc21
inactive: HCT-15 colon 95.3% | HT29 colon 104% | SNB-75 CNS 95.4% | SNB-19 CNS 96.6% | U251 CNS 101% | PC-3 prostate 91.7% | SK-MEL-5 melanoma 98.7% | LOX IMVI melanoma 94.4% | SK-MEL-28 melanoma 103%

O=C(Nc1cccc(Cl)c1)Nc1nc2cc([N+](=O)[O-])ccc2o1
inactive: HCT-15 colon 29.4% | HT29 colon 71.6% | SNB-75 CNS 72.9% | SNB-19 CNS 31.3% | U251 CNS 23.3% | PC-3 prostate 29.8% | SK-MEL-5 melanoma 15.7% | UACC-62 melanoma 29.1% | LOX IMVI melanoma 40.4% | SK-MEL-28 melanoma 36.2%

O=C(CCCCCCNC(=O)c1csc(Br)n1)NO
inactive: HCT-15 colon 60.5% | HT29 colon 17.2% | SNB-75 CNS 19.4% | SNB-19 CNS 59.7% | U251 CNS 49.3% | PC-3 prostate 47.4% | SK-MEL-5 melanoma 17.7% | LOX IMVI melanoma 13.8% | SK-MEL-28 melanoma 29.3%

CCCN1C=C/C(=C\C(=O)n2ccc3ccccc32)c2ccccc21
inactive: HCT-15 colon 80.3% | HT29 colon 74.7% | SNB-75 CNS 90.8% | SNB-19 CNS 94.5% | U251 CNS 90.3% | PC-3 prostate 73.7% | SK-MEL-5 melanoma 82.1% | UACC-62 melanoma 68.9% | LOX IMVI melanoma 78.7% | SK-MEL-28 melanoma 90.6%

Reference: PubChem BioAssay (NCI)
